# The whole screen tested about 220,000 compounds, of which about 770 (0.35%) were called active. The sample holds actives, similar compounds and a random draw of the others, so the mix is not that of the screen. Rule as the data show it: active = activation above about 11%; inactive = the rest.
# Target: Sphingosine 1-phosphate receptor 4 (Homo sapiens) (UniProt O95977)
# Test: activators of human S1P4 receptor – cell-based, primary screen (AID 1509);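 also: 0% = DMSO vehicle and 100% = reference agonist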
# Settings: S1P4-expressing cell line, agonist reporter assay; at 4.98 µM; hits give high values
# Chain of Sphingosine 1-phosphate receptor 4 (Homo sapiens) (O95977 whole entry, looked up): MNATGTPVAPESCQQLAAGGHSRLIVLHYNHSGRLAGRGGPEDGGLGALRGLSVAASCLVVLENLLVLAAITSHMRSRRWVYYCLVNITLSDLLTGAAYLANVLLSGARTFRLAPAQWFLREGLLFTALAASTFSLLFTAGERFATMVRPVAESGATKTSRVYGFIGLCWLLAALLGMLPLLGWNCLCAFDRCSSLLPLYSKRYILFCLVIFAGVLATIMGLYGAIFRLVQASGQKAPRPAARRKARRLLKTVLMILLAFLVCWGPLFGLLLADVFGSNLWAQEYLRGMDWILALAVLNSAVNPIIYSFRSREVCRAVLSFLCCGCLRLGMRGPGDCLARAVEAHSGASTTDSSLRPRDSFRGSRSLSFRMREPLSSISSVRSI
row,SMILES,activation
1,O=C(CN1C(=O)NC(Cc2ccccc2)(Cc2ccccc2)C1=O)NCC1CCCCC1,-1.64% (inactive)
2,CCOC(=O)CC(NC(=O)C1c2ccccc2Oc2ccccc21)c1ccc(C)cc1 (stereo not drawn),-0.87% (inactive)
3,CC1CCCC(NC(=O)c2cccc(N3CCCC3=O)c2)C1C (stereo not drawn),-1.52% (inactive)
4,O=C(O)C1C2CC2CN1C(=O)c1ccc(Cl)cc1Cl (stereo not drawn),0.08% (inactive)
5,COc1ccc(C2CC(c3cccs3)=NN2C(=O)CSc2nncs2)cc1OC (stereo not drawn),0.18% (inactive)
6,CCCCc1ccc(S(N)(=O)=O)cc1,-0.75% (inactive)
7,O=C(CCn1c(SCC(=O)c2ccccc2)nc2ccccc2c1=O)NCc1ccc(F)cc1,0.31% (inactive)
8,CCN(CC)C(=O)Cn1cc(S(=O)(=O)CC(=O)NCc2ccc3c(c2)OCO3)c2ccccc21,-1.22% (inactive)
9,O=C(NNS(=O)(=O)c1ccccc1)c1cnn(-c2ccc(Cl)cc2)c1C(F)(F)F,1.09% (inactive)
10,COc1ccccc1CNC(=O)c1cc(=O)c2ccccc2o1,0.7% (inactive)
11,O=C(OCc1ccc([N+](=O)[O-])cc1)c1ccccn1,-1.16% (inactive)
12,O=C(CCCn1c(SCC(=O)c2ccc(F)cc2)nc2ccccc2c1=O)NCc1ccco1,30.4% (active)
13,COc1ccc(-n2c(C)cc(C(=O)COC(=O)c3cc(OC)c(OC)cc3NC(=O)c3cccs3)c2C)cc1,-0.44% (inactive)
14,CC1(C)CC(=O)c2c(n(S(=O)(=O)c3ccccc3)c3ccc(NS(=O)(=O)c4ccccc4)cc23)C1,-0.65% (inactive)
15,O=C(CSc1nnc(Nc2ccccc2)s1)Nc1cccnc1Cl,62.7% (active)
16,CNC(=O)c1[nH]cnc1C(=O)N[C@@H](CC(C)C)C(=O)OC(C)(C)C,2.22% (inactive)
17,COCCN(CCOC)S(=O)(=O)c1ccc(/C(O)=C(\C#N)c2nc3ccccc3[nH]2)cc1,0.35% (inactive)
18,CC(C)C(c1nnnn1C(C)(C)C)N1CCN(Cc2cccnc2)CC1 (stereo not drawn),12.3% (active)
19,CCOc1ncccc1C(=O)N(CC)CC(=O)Nc1ccc(NC(C)=O)cc1,0.47% (inactive)
20,Cn1c(SCC(=O)N2CCOCC2)nnc1-c1ccc2ncccc2c1,1.83% (inactive)
21,CN(C)S(=O)(=O)c1cc(NC(=O)CN2C(=O)NC3(CCCc4ccccc43)C2=O)ccc1Cl (stereo not drawn),0.63% (inactive)
22,NC(=O)C1=C[C@H](c2csc3ccccc23)C[C@H](OCc2ccc(CO)cc2)O1,3.3% (inactive)
23,COc1ccc(C2CC(c3cccs3)=NN2c2ccc(F)cc2)cc1OC (stereo not drawn),19.4% (active)
24,O=[N+]([O-])c1cccc(Nc2c3ccccc3nc3ccccc23)c1,13.1% (active)

row,SMILES,activation
1,CC(=O)Nc1ccc(Nc2c([N+](=O)[O-])cc(S(C)(=O)=O)cc2[N+](=O)[O-])cc1,-0.76% (inactive)
2,COc1ccccc1C1CC(=O)n2c(nc(-c3ccccc3)c2-c2ccccc2)S1 (stereo not drawn),-1.26% (inactive)
3,CS(=O)(=O)c1sc(C(=O)NC(=S)Nc2ccc(OC(F)(F)F)cc2)c2c1C=CCC2,-1.4% (inactive)
4,O=C(c1cc(-c2cccs2)on1)N1CCCCC1,0.14% (inactive)
5,Nc1cccc(S(=O)(=O)Nc2ccc(SC(F)F)cc2)c1,1.21% (inactive)
6,COc1ccc(NC(=O)CSc2ncnc3[nH]ncc23)cc1,-1.23% (inactive)
7,N#Cc1ccccc1Sc1ccccc1C(=O)OCC(=O)NC1CCCCC1,2.4% (inactive)
8,Cc1ccc(NC(=O)CC2C(=O)N(Cc3ccccc3)C(=S)N2NC(=O)c2cccc(F)c2)c(C)c1 (stereo not drawn),2.02% (inactive)
9,CC1CCCC(NC(=O)COC(=O)[C@@H]2CC(O)CN2S(=O)(=O)c2ccc3c(c2)OCCO3)C1C (stereo partly drawn),194% (active)
10,CCC(C)NC(=O)N[C@@H](CCSC)C(=O)O (stereo partly drawn),1.44% (inactive)
11,COCCn1c(SCc2nnc(-c3ccc(OC)c(OC)c3)o2)nc2sc3c(c2c1=O)CCC3,1.63% (inactive)
12,O=C(CSc1ccccc1)Nc1cc(Cl)ccc1Oc1ccccc1,0.59% (inactive)
13,C/C(CCC(=O)OC[C@H]1O[C@H](C#Cc2ccccc2)C=C[C@@H]1Oc1ccc(C)cc1)=N\OC[C@@H](O)[C@H]1O[C@@H]2OC(C)(C)O[C@@H]2[C@H]1O,0.09% (inactive)
14,O=C(COC(=O)c1cc([N+](=O)[O-])ccc1NCc1ccccc1)NC1CCCCC1,15.3% (active)
15,O=C(O)/C=C/c1ccc(S(=O)(=O)N2CCCCCC2)cc1,1.37% (inactive)
16,Cc1ccc(CSc2nnc(-c3cnccn3)n2C)cc1,-0.85% (inactive)
17,NC(=O)c1ccc(-c2csnn2)cc1,-0.31% (inactive)
18,Cc1ccc2c(c1)nnc1nnc(SCC(=O)O)n12,0.65% (inactive)
19,CC(=O)c1cc(C#N)c(N2CC(C)OC(C)C2)nc1C (stereo not drawn),2.12% (inactive)
20,COC(=O)C1=C(C)N(C)C(=O)NC1c1ccc([N+](=O)[O-])o1 (stereo not drawn),0.41% (inactive)
21,CCOc1ccc(N2C(=O)CC(N(CCc3ccc(OC)c(OC)c3)C(=S)Nc3ccccc3)C2=O)cc1 (stereo not drawn),1.87% (inactive)
22,O=C(COC(=O)C1CCN(S(=O)(=O)c2ccc3c(c2)OCCO3)CC1)Nc1ccccc1OC(F)F,2.37% (inactive)
23,COc1cc(/C=C/C(=O)OCC(=O)Nc2cccc(Oc3ccccc3)c2)ccc1O,0.15% (inactive)
24,Cc1ccc2c(c1)c1ncn(Cc3ccc(F)cc3)c(=O)c1n2C,0.67% (inactive)
